Measured values taken from PubChem BioAssay AID720524 (National Center for Advancing Translational Sciences (NCATS), 2013).
The campaign covered roughly 1,400 compounds. About 1,000 (71%) were called active. About 12% were inconclusive and are not listed. Calls come from the whole dose curve; as a rule, active = well fitted inhibition curve with a large enough effect; inconclusive = small, poorly fitted or top-dose-only effect; inactive = no such curve, though single readings can be large or run the other way. The set was probably picked from earlier hits. Only a sample is shown. Some structures have more than one record in an assay (separate samples or runs), and their calls can disagree.

Assay: Nrf2 qHTS screen for inhibitors: Nrf2 A549 ARE-Fluc Confirmation Assay for Hit Validation; note: nearly all actives have a fitted effect of over 65% in size
Conditions: A549 ARE-firefly luciferase reporter, luminescence; series mostly up to 46.1 µM; activity change, negative = inhibition: at the top concentration
From the text: Nrf2 is a transcription factor that maintains cellular redox homoestasis and protects cells from xenobiotics. Nrf2 binds to the antioxidant response element (ARE) to induce gene expression of a broad spectrum of genes that encode for antioxidants. […] Finding a small molecule that act as an inhibitor of Nrf2 function would represent a novel therapeutic target that could lead to improvement in survival of patients undergoing chemo- and/or radio- therapy.
In collaboration with the Biswal laboratory, a cell based, luminescence assay (BugLite) was developed to detect the Nrf2 activity using the A549 ARE_Fluc cells (AID 493153). This assay was coupled with a fluorescence based (CellTiter Fluor) cytotoxicity assay to identify and exclude toxic compounds. This coupled assay was used to evaluate selected compounds for hit validation. The data herein is the result of the BugLite assay where decrease in luminescence signal = inhibition of Nrf2 activation. Inhibition is the desired outcome for this assay.
NIH Chemical Genomics Center [NCGC]
NIH Molecular Libraries Probe Centers Network [MLPCN]
Assay Submitter (PI): Shyam Biswal, Johns Hopkins University
[1] Shibata T., et al., Genetic alteration of Keap1 confers constitutive Nrf2 activation and resistance to chemotherapy in gallbladder cancer. Gastroenterology, 2008.
[2] Sjoblom T., et al., The consensus coding sequences of human breast and colorectal cancers. Science, 2006.
Five uL of cell suspension was dispensed into 1536-well white TC-treated plate using the Kalypsys dispenser to achieve a density of 5000 cells/well in all columns except column 1. The plates were incubated at 37deg C at 5% CO2 for 2 hours before 23 nL of compounds were added with the Kalypsys pin tool equipped with a 1,536-pin array. The control compounds Budesonide and Staurosporine were added at a concentration of 2mM. Budesonide was also added as a 1:10 titration, starting at 200uM, to achieve the dose-response control signal. The plates were incubated for 18-24 hour at 37deg C, 5% CO2 followed by a 5ul addition of 5% FBS OPTI-MEM growing media in column 1 as negative control. One microliter of 5x CellTiter Fluor (Promega) was added to each well and the assay plates were incubated at 37deg C, 5% CO2 for 30 minutes. The fluorescence signal was read using the PerkinElmer ViewLux plate reader (Ex = 405 nm /Em = 525 nm) for a 3 second exposure. After the signal was taken, 3 uL of 3x BugLite was dispensed into all wells. The plates were then incubated at room temperature for 15 minutes. A second ViewLux read (40 sec exposure) was performed to detect the luminescence signal. Cytotoxicity was assessed through the first fluorescent read while biochemical activity against Nrf2 was measured in the luminescent read. The data was normalized to the positive and negative controls.
% is set by controls: 0 for no effect and ±100 for the full control effect; potency is the fitted concentration of half-maximal effect.

Structure (SMILES) | Potency | activity change, negative = inhibition
CCCCCCCCn1c2c(c(=N)c3c1CCC3)CCCC2 | 6.51 µM (active) | 
CC(C)(C)n1ncc2c(=O)n(Cc3ccc(C(=O)c4ccccc4)cc3)cnc21 | 1.3 µM (active) | 
CC(C)(C)c1ccc(Oc2ccc(N)cc2)cc1 | 5.17 µM (active) | 
CC(=NNC(=S)N1CCCCCC1)c1ccccn1 | 2.59 µM (active) | 
Cn1nccc1C(=O)NC1CCCc2c1cnn2-c1ccc(F)cc1F (stereo unspecified) | 2.59 µM (active) | 
CC(=O)N1CCCc2cc(S(=O)(=O)N3CCCC(C(=O)N4CCN(c5cccc(Cl)c5)CC4)C3)ccc21 (stereo unspecified) | 7.31 µM (active) | 
CC1(C)CC(N2CCN(C(c3ccccc3)c3ccccc3)CC2)=CC(=[N+]2CCCCC2)C1 | 4.61 µM (active) | 
CC1(C)O[C@@H]2CC3C4C[C@H](F)C5=CC(=O)C=CC5(C)C4C(O)CC3(C)[C@]2(C(=O)CO)O1 (stereo partly specified) | 0.0082 µM (active) | 
CCCOc1ccc(C(=O)Nc2ccc3oc(-c4cccc(Cl)c4Cl)nc3c2)cc1 | 16.4 µM (active) | 
O=C(CC(O)(C(F)(F)F)C(F)(F)F)Nc1ccc(Cl)c(Cl)c1 | 2.59 µM (active) | 
Cc1ccc(S(=O)(=O)N2C[C@@H]3CCCC[C@@H]3[C@@H](C)[C@H]2c2cn(Cc3ccccc3)c3ccc(F)cc23)cc1 | 5.17 µM (active) | 
CCCOc1ccc(Cc2c(Cl)nc(SC)nc2NC)cc1 | 6.51 µM (active) | 
COc1ccc(OC)c(Cc2cnc3nc(N)nc(N)c3c2C)c1 | 9.2 µM (active) | 
Cc1oc2c(F)c(F)c(F)c(F)c2c1S(=O)(=O)Nc1cccc(C(F)(F)F)c1 | 14.6 µM (active) | 
Brc1c(CSc2nncc3ccccc23)nc2ccccn12 | 6.51 µM (active) | 
O=C(Nc1ccc(Br)cn1)C1CCN(S(=O)(=O)c2cccs2)CC1 | 5.8 µM (active) | 
Cc1c(Cl)cccc1NC(=O)Cn1cc(C(=O)c2cccs2)c2ccccc21 | 5.8 µM (active) | 
CC(C)Cn1c(N)c(C(=O)COC(=O)CN2C(=O)C3CC=CCC3C2=O)c(=O)n(C)c1=O (stereo unspecified) | 5.8 µM (active) | 
CCC(C)N1C(=O)S/C(=C/c2ccc(Sc3nc4ccccc4[nH]3)o2)C1=O (stereo unspecified) | 20.6 µM (active) | 
Cc1ccc(NS(=O)(=O)c2cccs2)cc1S(=O)(=O)N1CCCCCC1 |  | -14.2% (inactive)
CC1CCN(S(=O)(=O)c2ccc(NC(=O)C3CC(=O)N(c4ccccc4)C3)cc2)CC1 (stereo unspecified) |  | -10.1% (inactive)
CCC(C)(C)c1ccc(Oc2ccc(NC(=O)COC(=O)C3=COCCO3)cc2)cc1 | 10.3 µM (active) | 
c1ccc(C(=NNc2nc3ccccc3s2)c2ccccn2)cc1 | 11.6 µM (active) | 
COc1ccc(C(=O)C[n+]2ccc(N)c(C)c2C)cc1 | 6.51 µM (active) | 
OCCCNc1nccc(-c2cc(Nc3cccc(Cl)c3)ncn2)n1 | 1.46 µM (active) | 
O/N=C(\C[n+]1ccccc1)c1ccc(Br)cc1 | 6.51 µM (active) | 

Structure (SMILES) | Potency | activity change, negative = inhibition
O=C(CCC(=O)N1CCN(S(=O)(=O)c2ccc(Cl)cc2)CC1)NCc1cccc(C(F)(F)F)c1 | 8.2 µM (active) | 
Cc1ccc(NC(=O)C2CC(=O)N(c3ccc4c(c3)OCCO4)C2)cc1S(=O)(=O)N1CCCCCC1 (stereo unspecified) | 20.6 µM (active) | 
COc1ccc(CC(=O)Nc2nc(-c3ccc(F)c(F)c3)cs2)cc1OC | 5.8 µM (active) | 
CC(=O)Nc1ccc(Nc2c3ccccc3nc3ccccc23)cc1 | 1.64 µM (active) | 
Cc1ccc(S(=O)(=O)N2CCN(c3ncnc4ccccc34)CC2)cc1 | 7.31 µM (active) | 
O=C1C=C(c2ccnc3cc(Cl)ccc23)C[C@@H](c2ccc3c(c2)OCO3)C1 | 7.31 µM (active) | 
CN(Cc1cccnc1)C(=O)c1cc(COc2ccc3ncccc3c2)on1 | 5.8 µM (active) | 
O=c1[nH]c(SCc2cccc(F)c2)nc2ccccc12 |  | -10.1% (inactive)
CC(=O)N1c2ccc(S(=O)(=O)N3CCCC(C(=O)NCc4ccc(Cl)cc4)C3)cc2CC1C (stereo unspecified) | 7.31 µM (active) | 
O=C(Nc1ccncc1)c1c(F)cccc1F | 10.3 µM (active) | 
CC(=O)N1c2ccc(S(=O)(=O)N3CCCC(C(=O)Nc4cccc(Cl)c4)C3)cc2CC1C (stereo unspecified) | 11.6 µM (active) | 
CCOC(=O)c1cnc(-n2nc(C)cc2C)nc1NNc1cc(C)nc(-c2ccccc2)n1 | 5.17 µM (active) | 
CCCN(c1ccc(C(C)C)cc1)S(=O)(=O)c1c(C)[nH]c(=O)[nH]c1=O |  | 5.41% (inactive)
COc1ccc(CCNC(=O)c2ccc(CS(=O)(=O)c3ccc(Br)cc3)o2)cc1OC | 14.6 µM (active) | 
O=C(CSc1nnc2c(n1)[nH]c1ccccc12)NC1CCCCC1 | 2.31 µM (active) | 
COCCn1c(SCC(=O)Nc2ccccc2F)nc2c(c1=O)SCC2 |  | 18.2% (inactive)
Cc1cccc(N2CCN(C(=O)CCS(=O)(=O)c3ccc4c(c3)NC(=O)C(C)S4)CC2)c1C (stereo unspecified) | 18.4 µM (active) | 
CCCCNc1nc2c(c(=O)n(C)c(=O)n2C)n1Cc1cccc(OC)c1 | 9.2 µM (active) | 
Cc1csc[n+]1CCC1CCCCC1 | 9.2 µM (active) | 
CCNS(=O)(=O)c1ccc(CCC(=O)N2CCN(c3cc(Cl)ccc3C)CC2)cc1 | 23.1 µM (active) | 
COc1cccc(-c2nnc(NC(=O)c3ccc(S(=O)(=O)N(CC(C)C)CC(C)C)cc3)o2)c1 | 2.59 µM (active) | 
N#CC(C#N)=CN=c1ccn(Cc2ccc(Cl)cc2Cl)cc1 | 4.11 µM (active) | 
C[n+]1ccc(/C=C/c2c[nH]c3ccccc23)cc1 | 1.46 µM (active) | 
COc1ccc(CCNc2cc(N3CCN(C(=O)c4ccccc4OC)CC3)ccc2[N+](=O)[O-])cc1OC | 4.11 µM (active) | 
O=C(CN1C(=O)c2ccccc2S1(=O)=O)N1CCc2ccccc21 | 3.66 µM (active) | 
